One assay relates to AAK1. Further details: species or system human, MV4-11 + K-562 + COLO205 + SK-N-BE2 + OVCAR-8. Particulars: read-out: apparent Kd, n = 1.
The next assay deals with BMP2K. Details: species or system human, MV4-11 + K-562 + COLO205 + SK-N-BE2 + OVCAR-8. Particulars: read-out: apparent Kd, n = 1.
For another assay, the target named is Q6ZSR9 (human, UniProt Q6ZSR9). Details: species or system MV4-11 + K-562 + COLO205 + SK-N-BE2 + OVCAR-8. Particulars: read-out: apparent Kd, n = 1.
Q6ZSR9, sequence (Q6ZSR9 whole entry, looked up): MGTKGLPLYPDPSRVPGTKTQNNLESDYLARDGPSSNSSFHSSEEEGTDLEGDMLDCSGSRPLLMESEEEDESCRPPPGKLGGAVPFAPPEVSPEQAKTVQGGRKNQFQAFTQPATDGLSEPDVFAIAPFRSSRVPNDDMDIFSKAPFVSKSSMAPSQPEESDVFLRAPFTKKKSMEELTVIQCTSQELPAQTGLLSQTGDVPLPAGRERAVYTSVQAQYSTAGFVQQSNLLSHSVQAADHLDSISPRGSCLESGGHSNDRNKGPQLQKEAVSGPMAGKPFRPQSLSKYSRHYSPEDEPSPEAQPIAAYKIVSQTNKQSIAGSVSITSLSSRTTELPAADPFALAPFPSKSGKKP
The test system of the next assay is PKN1. Further details: species or system human, MV4-11 + K-562 + COLO205 + SK-N-BE2 + OVCAR-8. Particulars: read-out: apparent Kd; compound concentrations: 100 nM and 1000 nM (sheet 'Samples'), CATDS: 2.9340466494355399E-2; n = 1.
The subject of another assay is CLK4. Further details: species or system human, MV4-11 + K-562 + COLO205 + SK-N-BE2 + OVCAR-8. Particulars: read-out: apparent Kd, n = 1.
The next assay relates to CSNK2A1;CSNK2A3. Further details: species or system human, MV4-11 + K-562 + COLO205 + SK-N-BE2 + OVCAR-8. Particulars: read-out: apparent Kd; compound concentrations:100 nM and 1000 nM (sheet 'Samples'); n = 1.
A further assay has as its system CSNK2A2. Further details: species or system human, MV4-11 + K-562 + COLO205 + SK-N-BE2 + OVCAR-8. Particulars: read-out: apparent Kd; compound concentrations:100 nM and 1000 nM (sheet 'Samples'); n = 1.
The test system of a further assay is FLT3. Further details: species or system human, MV4-11 + K-562 + COLO205 + SK-N-BE2 + OVCAR-8. Particulars: read-out: apparent Kd, n = 1.
The next assay relates to GAK. Details: species or system human, MV4-11 + K-562 + COLO205 + SK-N-BE2 + OVCAR-8. Particulars: read-out: apparent Kd; compound concentrations:100 nM and 1000 nM (sheet 'Samples'); n = 1.
The next assay has as its system NUAK1. Further details: species or system human, MV4-11 + K-562 + COLO205 + SK-N-BE2 + OVCAR-8. Particulars: read-out: apparent Kd, n = 1.
A further assay relates to SIK2. Details: species or system human, MV4-11 + K-562 + COLO205 + SK-N-BE2 + OVCAR-8. Particulars: read-out: apparent Kd; compound concentrations:100 nM and 1000 nM (sheet 'Samples'); n = 1.
In a further assay the test system is CLK1. Further details: species or system human, MV4-11 + K-562 + COLO205 + SK-N-BE2 + OVCAR-8. Particulars: read-out: apparent Kd, n = 1.
The next assay concerns MELK. Details: species or system human, MV4-11 + K-562 + COLO205 + SK-N-BE2 + OVCAR-8. Particulars: read-out: apparent Kd, n = 1.
The test system of a further assay is RET. Further details: species or system human, MV4-11 + K-562 + COLO205 + SK-N-BE2 + OVCAR-8. Particulars: read-out: apparent Kd; compound concentrations:100 nM and 1000 nM (sheet 'Samples'); n = 1.
The subject of a further assay is GSK3A. Further details: species or system human, MV4-11 + K-562 + COLO205 + SK-N-BE2 + OVCAR-8. Particulars: read-out: apparent Kd; compound concentrations: 100 nM and 1000 nM (sheet 'Samples'), CATDS: 3.86716280658417E-2; n = 1.
In the next assay the test system is GSK3B. Further details: species or system human, MV4-11 + K-562 + COLO205 + SK-N-BE2 + OVCAR-8. Particulars: read-out: apparent Kd; compound concentrations: 100 nM and 1000 nM (sheet 'Samples'), CATDS: 6.1886578646693099E-2; n = 1.
The mark [1] stands for this setting: compound concentrations:100 nM and 1000 nM (sheet 'Samples').

Molecules are shown by their SMILES. Where two headings read alike, the source gives them in different places.

On to `CCn1c(-c2cccnc2O)nc2cnccc21` [SB-736715], for which the potency estimated from few doses in the assay on AAK1 (compound concentrations: 100 nM and 1000 nM (sheet 'Samples'), CATDS: 1.3866746573900799E-2) is 1530 nM.
For `Cc1cc(-c2ccnc(Nc3cccc(C#N)c3)n2)cc(C)c1O` [GSK1440913A], the potency estimated from few doses in the assay with AAK1 (compound concentrations: 100 nM and 1000 nM (sheet 'Samples'), CATDS: 0.22953291556049499) was 120 nM; with BMP2K (compound concentrations: 100 nM and 1000 nM (sheet 'Samples'), CATDS: 0.10539472264710199), 564 nM; with Q6ZSR9 (compound concentrations: 100 nM and 1000 nM (sheet 'Samples'), CATDS: 0.240078758272596), 111 nM.
As to `NCC(NC(=O)c1cc(-c2cn[nH]c2)c(-c2ccnc3[nH]ccc23)s1)c1ccccc1.NCC(NC(=O)c1cc(-c2cn[nH]c2)c(-c2ccnc3[nH]ccc23)s1)c1ccccc1.O=C(O)C(F)(F)F.O=C(O)C(F)(F)F` (stereo not shown) [GSK1325775A], the potency estimated from few doses was 1070 nM in the assay on AAK1 (compound concentrations: 100 nM and 1000 nM (sheet 'Samples'), CATDS: 3.6567153264384103E-2); 847 nM in the assay with BMP2K (compound concentrations: 100 nM and 1000 nM (sheet 'Samples'), CATDS: 3.9732447761342798E-2); 2310 nM in the assay on PKN1; 829 nM with Q6ZSR9 (compound concentrations: 100 nM and 1000 nM (sheet 'Samples'), CATDS: 4.0068531071680201E-2).
With `CC(C)Oc1ccc2c(-c3ccnc(Nc4ccc(N5CCN(C)CC5)cc4)n3)cnn2n1` [GW696155X], the potency estimated from few doses was 35.4 nM in the assay with AAK1 (setting [1]); 344 nM with BMP2K (setting [1]); 1570 nM in the assay on CLK4 (setting [1]); 416 nM in the assay on CSNK2A1;CSNK2A3; 201 nM with CSNK2A2; 479 nM with FLT3 (setting [1]). Also, the potency estimated from few doses in the assay on GAK was 454 nM; in the assay with NUAK1 (setting [1]), 1030 nM; with Q6ZSR9 (setting [1]) it was 39.6 nM; in the assay on SIK2, 781 nM.
As for `CNc1cc(-c2ccc3c(N)n[nH]c3c2)nc(N)n1` [GSK2224810A], the potency estimated from few doses is 781 nM with AAK1 (setting [1]); 1040 nM in the assay with BMP2K (setting [1]); 314 nM with CLK1 (setting [1]); 154 nM in the assay with CLK4 (setting [1]); 898 nM in the assay on MELK (setting [1]); 687 nM with Q6ZSR9 (setting [1]). In addition, the potency estimated from few doses in the assay with RET was 1070 nM.
For the molecule `c1cnn2ncc(-c3ccnc(Nc4ccc5c(c4)OCCO5)n3)c2c1` [GW806290X], the potency estimated from few doses is 1080 nM in the assay with AAK1 (compound concentrations: 100 nM and 1000 nM (sheet 'Samples'), CATDS: 2.3873616537329799E-2); 106 nM in the assay on CLK1 (compound concentrations: 100 nM and 1000 nM (sheet 'Samples'), CATDS: 6.6494036250362598E-2); 57.2 nM with CLK4 (compound concentrations: 100 nM and 1000 nM (sheet 'Samples'), CATDS: 9.8127081360261201E-2); 61.9 nM in the assay on FLT3 (compound concentrations: 100 nM and 1000 nM (sheet 'Samples'), CATDS: 9.3011022280108296E-2); 308 nM in the assay on GSK3A; 121 nM in the assay with GSK3B. Moreover, the potency estimated from few doses in the assay with MELK (compound concentrations: 100 nM and 1000 nM (sheet 'Samples'), CATDS: 1.9268078616401899E-2) is 2360 nM; in the assay on NUAK1 (compound concentrations: 100 nM and 1000 nM (sheet 'Samples'), CATDS: 2.7516933063414101E-2), 713 nM; with Q6ZSR9 (compound concentrations: 100 nM and 1000 nM (sheet 'Samples'), CATDS: 2.3514563204250299E-2), 1130 nM.

(Values after publication PMC11062922 (Nature Chemical Biology, 2023).)
